In the library only some 7.2% were active in any assay of this set; here they are far more common.
Marburg entry inh: qHTS for inhibitors of binding or entry into cells for Marburg Virus; Potency, µM (highest dose often 37.8 µM), for inactives: at the highest dose activity change, negative = inhibition, most hits filed as inhibitors; Marburg virus pseudotyped entry inhibition, cell reporter; AID 540276, 2011; 300,000 tested, 1.8% active; calls by dose curve; tested in HEK293 cells
RE007 growth inh: qHTS Assay for Inhibitors of the HIV-1 protein Vpr | S. pombe RE007 Vpr strain, BacTiter-Glo ATP luminescence, 24 h | Potency, µM (highest dose often 92.2 µM), for the others: top-dose activity change, negative = less growth, actives largely listed as inhibitors | 360,000 tested, 0.21% active | AID 651644, 2012; active means well fitted falling curve with a large enough effect; inconclusive means small, poorly fitted or top-dose-only effect; inactive means no such curve, though single readings can be large or run the other way; further: nearly all actives have a fitted effect of over 50% in size
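Fission yeast strain RE007, carrying one chromosomally integrated HIV-1 vpr copy, was seeded at OD 0.01 in PMG+AL medium with 23 nL pinned compound. After 24 h at 30 °C and 99% humidity, viability was read by BacTiter-Glo luminescence.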
FMDV inh: High Throughput Screening for Foot and Mouth Disease Virus Antivirals. FMDV antiviral cell-based qHTS. AID 1159524, 2015. Potency, µM (series often up to 57.9 µM), for the others: at the highest dose activity change, negative = inhibition, hits mostly inhibitors. 410,000 tested, 1.2% active; calls by dose curve; tested in HEK293T cells; further: read-out not given here; nearly all actives have a fitted effect of over 45% in size
HCV inhibitor: qHTS Assay for Inhibitors of Hepatitis C Virus (HCV); Huh7.5.1 HCVcc-Cre infection, luciferase reporter, 44 h; Potency, µM (titrated, usually from 41.8 µM), without a hit: top-dose activity change, negative = inhibition, usual class: inhibitors; 340,000 tested, 3.4% active
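Infectious HCV cell culture screen: compound-treated cells (1,000/well, pre-plated 4 h) are infected with HCVcc-Cre at roughly 0.5 moi and grown 44 h. Infection is quantified by luciferase signal after 15 min substrate incubation at room temperature.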
Lassa entry inh: qHTS for Inhibitors of binding or entry into cells for Lassa Virus. Lassa virus pseudotype entry inhibition, cell reporter. Potency, µM (titrated, usually from 37.9 µM), inactives show at the top dose activity change, negative = inhibition, actives largely listed as inhibitors. 300,000 tested, 1.2% active; calls by dose curve; tested in HEK293 cells; further: nearly all actives have a fitted effect of over 50% in size
Sm TGR block: qHTS Assay for the Inhibitors of Schistosoma Mansoni Peroxiredoxins | Potency, µM (highest dose often 114 µM), for inactives: at the top dose activity change, negative = inhibition, actives largely listed as inhibitors | purified TGR, DTNB reduction, TNB absorbance 405 nm | AID 485364, 2010 | 360,000 tested, 3% active | Schistosoma mansoni thioredoxin glutathione reductase (TGR), Q962Y6; further: nearly all actives have a fitted effect of over 60% in size
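First, TGR (20 nM dispensed) and NADPH were mixed with compound. Second, a 15 min room-temperature incubation followed. Third, further NADPH and then DTNB were added to start the reaction. Finally, TNB absorbance was monitored kinetically.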
* marks the source's active call; other numbers are inactive results; u = inconclusive; x = no result shown; ! = a repeat was not active; [ ] = remark or other dose. Unless noted, the call rests on the fitted dose curve; in most records, active means well fitted curve in the direction sought with a large enough effect; inconclusive means small, poorly fitted or top-dose-only effect, or another doubt; inactive means no such curve, though single readings can be large; an effect the other way counts as inactive or inconclusive. On the % scale 0 is the no-effect control and ±100 the full control effect; potency means the concentration at half of the fitted maximal effect.

SMILES | Marburg entry inh | RE007 growth inh | FMDV inh | HCV inhibitor | Lassa entry inh | Sm TGR block
CCOC(=O)c1c(C)n(C)c2ccc(OCC(O)CNCCc3ccccc3)cc12 (stereo unspecified) | x | -6% | -14% | 13µM* | x | -11%
COc1cccc2sc(Nc3nnc(-c4ccc(F)cc4)o3)nc12 | x | -24% | 14% | u | x | -5%
CCn1c2ccccc2c2cc(NC(=O)c3cccc([N+](=O)[O-])c3)ccc21 | u | 7% | 6% | 2.2µM* | -15% | 9%
CCOc1cc(/C=N\Nc2nc(Nc3ccccc3)nc(N3CCOCC3)n2)ccc1OC(=O)c1ccco1 | 3.3µM* | x | -7% | u | u | -5%
COC(=O)C1=C(C)N(Cc2ccccc2)C(=NCCc2cccnc2)N[C@H]1c1ccc(Br)cc1 | x | 2% | u | 2.8µM* | x | 0%
Cc1ccccc1NC(=O)c1ccccn1 | x | 1% | 39% | 10% | x | 21%
CCCCCCCCCCOC(=O)Cn1c(COc2ccccc2)[n+](C)c2ccccc21 | x | x | 35µM* | u | x | 19%
COc1ccc(Cl)cc1C(=O)NCc1nc(-c2cccc(C)c2)no1 | u | x | -12% | x | -2%[46.1 µM] | 2%
OC(c1ccccc1)(c1nc(-c2cccc(C(F)(F)F)c2)cs1)C(F)(F)F (stereo unspecified) | x | 28µM* | -18% | x | x | x
COc1ccc(C2/C=C\CN(C(=O)Nc3ccccc3)CC(=O)N2Cc2ccc(F)cc2)cc1 (stereo unspecified) | x | 7% | -10% | u | x | 9%
COc1ccc(CNC(=O)c2ccc3c(c2)N(Cc2ccccc2C)C(=O)c2ccccc2S3=O)cc1 (stereo unspecified) | x | x | -15% | x | -22%[46.1 µM] | 9%
CCCN(Cc1ccccc1)C(=S)Nc1cccc(C(F)(F)F)c1 | u | -1% | 9% | u | u | -24%
O=c1c2c3c(sc2nnn1Cc1ccc(Br)cc1)CCCC3 | -10%[46.1 µM] | x | -16% | x | -2%[46.1 µM] | 6%
CC(=O)Nc1ccc(-c2nnc3n(CC(C)C)c(=O)c4ccccc4n23)cc1 | u | x | -18% | x | -3%[46.1 µM] | 7%
CN(C)c1cc(Nc2ccc(O)cc2)c([N+](=O)[O-])c2nonc12 | x | 8% | 4% | 7% | x | 0%
Cc1cccc(N2CCN(C(=O)c3noc4c3COc3ccc(C)cc3-4)CC2C)c1 (stereo unspecified) | x | -11% | -28% | 6% | -1%[46.1 µM] | 5.6µM*!
CCOC(=O)c1cc(OC(=O)c2ccccc2OC)n(-c2ccccc2)n1 | -13%[46.1 µM] | 10% | -6% | 1% | 28%[46.1 µM] | 35µM*
CCOC(=O)C(C)(C)N(Cc1ccc(C)cc1)S(=O)(=O)c1ccc(Cl)c([N+](=O)[O-])c1 | u | 81% | 25µM* | u | u | -17%
COc1ccc(C(CNC(=O)C(CCSC)NC(=O)c2ccccc2OC)N2CCCCC2)cc1 (stereo unspecified) | 20% | 1% | 6% | -21% | 9% | 2%
CC(C)COc1ccc(C(=O)Nc2scc(-c3ccc(Br)cc3)c2C(=O)OC(C)C)cc1 | x | x | 8% | x | -12%[46.1 µM] | 7%
CCOc1ccccc1-c1ccc(C(=O)NCc2ccccc2)o1 | 7% | -7% | 29% | 14µM* | 7.3µM* | u
COC(=O)c1ccc(N2C(=O)CC(N3CCC(n4c(=O)[nH]c5ccccc54)CC3)C2=O)cc1 (stereo unspecified) | u | 14µM* | u | 3% | 2% | 35µM*
CCC1C(c2cc(OC)c(OC)c(OC)c2)c2cc3c(cc2OC1N1CCCC1)OCO3 (stereo unspecified) | u | 15% | -8% | u | 8.9µM* | x
CCOc1ccc(N(C)S(=O)(=O)c2ccc(C)c(C(=O)NCc3cccs3)c2)cc1 | x | -1% | -6% | 14µM* | x | 5%
Clc1nnc(N/N=C/c2ccccc2)c2ccccc12 | u | u | 32% | -1% | -19% | 0%
SMILES | Marburg entry inh | RE007 growth inh | FMDV inh | HCV inhibitor | Lassa entry inh | Sm TGR block
O=C(Nc1ccc2c(c1)CCCN2C(=O)c1ccco1)c1cc([N+](=O)[O-])ccc1Cl | u | -12% | u | u | 2.5µM* | -2%
CCOc1ccc(NC(=O)CN2CCN(CC(=O)c3ccc(OC)c(OC)c3)CC2)cc1 | -5% | -6% | -4% | 15% | -4% | 32µM*
COc1ccc(C(C(=O)NC(C)(C)C)N(C(=O)CCC(=O)Nc2cc(C)on2)c2cccc(F)c2)cc1 (stereo unspecified) | u | 2% | 3% | -11% | 16% | 5%
N#Cc1ccc2c(=O)n(-c3ccccc3)sc2c1 | x | 10µM* | 38% | x | x | x
CN(C)S(=O)(=O)c1ccc(Cl)c(C(=O)Nc2cccc([N+](=O)[O-])c2)c1 | x | -3% | u | 11µM* | x | 7%
C=CCN(C(=O)CCC(=O)O)[C@H]1CC(=O)N(c2ccc(OCCC)cc2)C1=O | -1% | x | x | x | x | x
O=C(Nc1ccccc1)Nc1ccc(Cl)c(S(=O)(=O)N2CCOCC2)c1 | u | 0% | u | u | -21%[46.1 µM] | -7%
Cc1cc(C)c2nc(C)cc(Nc3ccc(C(=O)NCCO)cc3)c2c1 | 11µM* | -3% | -24% | -13% | -28%[46.1 µM] | 9%
Cn1c(=O)c2c(nc(NCCc3ccccc3)n2Cc2ccc(Cl)c(Cl)c2)n(C)c1=O | -14%[46.1 µM] | x | -18% | x | -3%[46.1 µM] | -3%
O=C(Cc1cccs1)N/N=C/C=C/c1ccco1 | 17% | 18% | 42% | -2%[0.335 µM] | u | 4µM*
O=C(CSCC(=O)N1CCN(c2ccccc2)CC1)Nc1nc(-c2ccc(Cl)s2)cs1 | 0% | 16% | -8% | 6.3µM* | x | -2%
Cc1cccc(NC(=O)c2cc(S(=O)(=O)c3ccccc3)ccc2Cl)c1 | u | 12% | -40% | 7.9µM* | u | 0%
N#CCCCN1C(=O)C(=C(C#N)C#N)c2ccccc21 | x | -3% | u | 14% | x | 2.5µM*
Cc1cc(C(=O)CSc2nncs2)c(C)n1Cc1ccco1 | 6.3µM* | 4% | -22% | u | 4.5µM* | -25%
CC[N+]1(C)CCC(O)(/C=C/c2ccccc2)C(C(=O)/C=C/c2ccccc2)C1 (stereo unspecified) | u | 8.9µM* | 0% | u | u | x
Cc1ccc(C(=O)Nc2cccc(-c3nc(CNC(=O)C4CCCCC4)c(C)o3)c2)s1 | x | x | 30% | x | x | x
CCOC(=O)c1c(C)n(C)c2ccc(O)c(CN3CCN(C)CC3)c12 | -25% | -20% | x | u | 13% | 35µM*
Cc1ccc(S(=O)(=O)N(C)C(C)CCc2ccco2)cc1 (stereo unspecified) | x | 23% | -22% | -10% | x | 50µM*
